# Measured values as given in ChEMBL document CHEMBL1961873, “Compounds: GSK PKIS; Assays: Nanosyn kinase panel” (2012).
# Columns and labels:
# [1] = target: Sphingosine kinase 1 (Homo sapiens) (UniProt Q9NYA1); conditions: at 1 µM;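 further: mean SPHK1 inhibition value reported from the GSK PKIS kinase panel screen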
# [2] = target: T1, Sphingosine kinase 2 (Homo sapiens) (UniProt Q9NRA0); conditions: at 0.1 µM
# T1 sequence (whole entry): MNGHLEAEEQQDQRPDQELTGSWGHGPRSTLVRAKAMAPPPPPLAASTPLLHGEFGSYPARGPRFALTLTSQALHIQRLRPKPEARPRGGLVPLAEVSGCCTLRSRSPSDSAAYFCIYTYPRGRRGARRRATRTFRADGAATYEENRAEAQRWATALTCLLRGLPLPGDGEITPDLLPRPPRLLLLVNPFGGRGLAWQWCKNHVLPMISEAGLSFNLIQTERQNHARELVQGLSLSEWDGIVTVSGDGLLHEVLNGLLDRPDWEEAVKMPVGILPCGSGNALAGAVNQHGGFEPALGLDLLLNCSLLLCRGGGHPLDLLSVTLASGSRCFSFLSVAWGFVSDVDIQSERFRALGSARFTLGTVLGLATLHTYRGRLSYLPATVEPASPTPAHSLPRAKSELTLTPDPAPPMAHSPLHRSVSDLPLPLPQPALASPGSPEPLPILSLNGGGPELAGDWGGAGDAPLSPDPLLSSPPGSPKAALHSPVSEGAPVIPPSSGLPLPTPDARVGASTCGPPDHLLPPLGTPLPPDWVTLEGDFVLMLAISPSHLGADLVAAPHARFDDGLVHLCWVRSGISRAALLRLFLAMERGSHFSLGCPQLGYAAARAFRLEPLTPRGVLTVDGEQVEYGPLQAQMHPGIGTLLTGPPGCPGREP
# [3] = target: T1, Sphingosine kinase 2 (Homo sapiens); conditions: at 1 µM
# [4] = target: Casein kinase II subunit alpha (Homo sapiens) (UniProt P68400); conditions: at 0.1 µM
# Casein kinase II subunit alpha (Homo sapiens), sequence (P68400 whole entry, looked up): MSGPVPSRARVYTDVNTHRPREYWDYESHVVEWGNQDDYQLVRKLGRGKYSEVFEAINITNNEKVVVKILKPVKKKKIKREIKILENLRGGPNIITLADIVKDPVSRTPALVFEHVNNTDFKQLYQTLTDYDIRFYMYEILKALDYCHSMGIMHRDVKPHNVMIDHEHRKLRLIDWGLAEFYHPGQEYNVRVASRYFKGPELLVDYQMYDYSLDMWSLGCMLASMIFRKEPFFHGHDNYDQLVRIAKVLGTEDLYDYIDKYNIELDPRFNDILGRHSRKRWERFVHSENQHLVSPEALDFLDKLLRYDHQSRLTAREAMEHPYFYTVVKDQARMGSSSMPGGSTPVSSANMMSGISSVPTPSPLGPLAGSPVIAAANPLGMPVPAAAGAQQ
# [5] = target: Casein kinase II subunit alpha (Homo sapiens) (UniProt P68400); conditions: at 1 µM
# [6] = target: T2, Inhibitor of nuclear factor kappa-B kinase subunit alpha (Homo sapiens) (UniProt O15111); conditions: at 0.1 µM
# T2 sequence (whole entry): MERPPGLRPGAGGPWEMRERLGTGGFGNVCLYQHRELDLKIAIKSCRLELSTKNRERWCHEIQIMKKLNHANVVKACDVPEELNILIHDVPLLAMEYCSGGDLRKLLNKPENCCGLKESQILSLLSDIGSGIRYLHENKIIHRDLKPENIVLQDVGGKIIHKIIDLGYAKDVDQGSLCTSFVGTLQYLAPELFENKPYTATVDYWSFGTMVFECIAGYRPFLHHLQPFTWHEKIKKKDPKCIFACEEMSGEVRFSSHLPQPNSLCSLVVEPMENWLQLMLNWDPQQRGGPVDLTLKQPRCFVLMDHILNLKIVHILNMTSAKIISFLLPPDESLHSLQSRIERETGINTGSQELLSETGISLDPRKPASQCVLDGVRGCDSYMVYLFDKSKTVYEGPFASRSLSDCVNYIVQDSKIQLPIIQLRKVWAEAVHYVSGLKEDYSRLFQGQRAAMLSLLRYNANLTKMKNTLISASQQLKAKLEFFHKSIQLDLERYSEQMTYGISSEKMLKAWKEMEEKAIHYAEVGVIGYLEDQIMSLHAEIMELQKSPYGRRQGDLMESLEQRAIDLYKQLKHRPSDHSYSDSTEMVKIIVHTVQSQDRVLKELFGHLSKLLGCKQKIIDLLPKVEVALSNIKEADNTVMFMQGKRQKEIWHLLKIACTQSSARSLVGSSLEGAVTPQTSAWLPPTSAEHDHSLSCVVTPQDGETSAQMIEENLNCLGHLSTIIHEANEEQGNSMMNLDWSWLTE
# [7] = target: T2, Inhibitor of nuclear factor kappa-B kinase subunit alpha (Homo sapiens); conditions: at 1 µM
# [8] = target: T3, Inhibitor of nuclear factor kappa-B kinase subunit beta (Homo sapiens) (UniProt O14920); conditions: at 0.1 µM
# T3 sequence (whole entry): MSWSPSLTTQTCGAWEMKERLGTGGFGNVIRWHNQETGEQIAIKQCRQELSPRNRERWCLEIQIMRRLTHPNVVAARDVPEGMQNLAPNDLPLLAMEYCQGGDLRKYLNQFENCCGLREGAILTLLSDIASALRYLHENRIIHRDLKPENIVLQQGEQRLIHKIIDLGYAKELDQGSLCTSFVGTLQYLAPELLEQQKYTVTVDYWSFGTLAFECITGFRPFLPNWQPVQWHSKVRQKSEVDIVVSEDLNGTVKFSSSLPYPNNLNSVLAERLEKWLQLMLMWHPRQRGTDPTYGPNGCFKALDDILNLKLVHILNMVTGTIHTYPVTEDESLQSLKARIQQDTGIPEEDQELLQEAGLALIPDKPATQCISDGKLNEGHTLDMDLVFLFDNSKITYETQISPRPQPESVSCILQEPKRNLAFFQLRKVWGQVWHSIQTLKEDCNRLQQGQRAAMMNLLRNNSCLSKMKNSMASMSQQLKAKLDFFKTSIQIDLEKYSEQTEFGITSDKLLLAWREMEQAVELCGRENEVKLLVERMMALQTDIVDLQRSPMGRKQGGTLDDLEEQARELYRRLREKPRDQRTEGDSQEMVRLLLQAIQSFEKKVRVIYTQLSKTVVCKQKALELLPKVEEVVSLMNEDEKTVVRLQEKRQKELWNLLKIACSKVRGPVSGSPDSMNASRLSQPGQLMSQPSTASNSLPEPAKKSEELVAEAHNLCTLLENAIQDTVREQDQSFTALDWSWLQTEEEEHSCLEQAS
# [9] = target: T3, Inhibitor of nuclear factor kappa-B kinase subunit beta (Homo sapiens); conditions: at 1 µM
# [10] = target: T4, Inhibitor of nuclear factor kappa-B kinase subunit epsilon (Homo sapiens) (UniProt Q14164); conditions: at 0.1 µM
# T4 sequence (whole entry): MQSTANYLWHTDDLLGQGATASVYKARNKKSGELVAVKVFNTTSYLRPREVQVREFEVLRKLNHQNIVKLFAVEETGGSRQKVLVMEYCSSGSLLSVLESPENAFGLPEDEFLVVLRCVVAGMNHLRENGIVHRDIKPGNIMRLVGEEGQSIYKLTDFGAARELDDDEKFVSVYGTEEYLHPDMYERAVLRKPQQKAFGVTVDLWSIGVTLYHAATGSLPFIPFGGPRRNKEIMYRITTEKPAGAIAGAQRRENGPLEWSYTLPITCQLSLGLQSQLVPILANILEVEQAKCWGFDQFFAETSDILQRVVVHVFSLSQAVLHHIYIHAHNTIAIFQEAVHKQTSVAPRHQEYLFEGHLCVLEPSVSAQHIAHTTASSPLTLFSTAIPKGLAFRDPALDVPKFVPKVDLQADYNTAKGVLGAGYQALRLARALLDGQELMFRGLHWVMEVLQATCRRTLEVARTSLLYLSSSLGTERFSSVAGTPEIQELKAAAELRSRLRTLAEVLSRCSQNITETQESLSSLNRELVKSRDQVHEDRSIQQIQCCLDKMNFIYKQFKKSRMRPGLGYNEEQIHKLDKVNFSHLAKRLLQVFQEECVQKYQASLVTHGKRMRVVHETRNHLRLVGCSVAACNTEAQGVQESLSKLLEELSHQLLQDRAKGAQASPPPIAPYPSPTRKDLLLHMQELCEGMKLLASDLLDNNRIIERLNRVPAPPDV
# [11] = target: T4, Inhibitor of nuclear factor kappa-B kinase subunit epsilon (Homo sapiens); conditions: at 1 µM
# [12] = target: T5, Serine/threonine-protein kinase Nek1 (Homo sapiens) (UniProt Q96PY6); conditions: at 0.1 µM
# T5 sequence (whole entry): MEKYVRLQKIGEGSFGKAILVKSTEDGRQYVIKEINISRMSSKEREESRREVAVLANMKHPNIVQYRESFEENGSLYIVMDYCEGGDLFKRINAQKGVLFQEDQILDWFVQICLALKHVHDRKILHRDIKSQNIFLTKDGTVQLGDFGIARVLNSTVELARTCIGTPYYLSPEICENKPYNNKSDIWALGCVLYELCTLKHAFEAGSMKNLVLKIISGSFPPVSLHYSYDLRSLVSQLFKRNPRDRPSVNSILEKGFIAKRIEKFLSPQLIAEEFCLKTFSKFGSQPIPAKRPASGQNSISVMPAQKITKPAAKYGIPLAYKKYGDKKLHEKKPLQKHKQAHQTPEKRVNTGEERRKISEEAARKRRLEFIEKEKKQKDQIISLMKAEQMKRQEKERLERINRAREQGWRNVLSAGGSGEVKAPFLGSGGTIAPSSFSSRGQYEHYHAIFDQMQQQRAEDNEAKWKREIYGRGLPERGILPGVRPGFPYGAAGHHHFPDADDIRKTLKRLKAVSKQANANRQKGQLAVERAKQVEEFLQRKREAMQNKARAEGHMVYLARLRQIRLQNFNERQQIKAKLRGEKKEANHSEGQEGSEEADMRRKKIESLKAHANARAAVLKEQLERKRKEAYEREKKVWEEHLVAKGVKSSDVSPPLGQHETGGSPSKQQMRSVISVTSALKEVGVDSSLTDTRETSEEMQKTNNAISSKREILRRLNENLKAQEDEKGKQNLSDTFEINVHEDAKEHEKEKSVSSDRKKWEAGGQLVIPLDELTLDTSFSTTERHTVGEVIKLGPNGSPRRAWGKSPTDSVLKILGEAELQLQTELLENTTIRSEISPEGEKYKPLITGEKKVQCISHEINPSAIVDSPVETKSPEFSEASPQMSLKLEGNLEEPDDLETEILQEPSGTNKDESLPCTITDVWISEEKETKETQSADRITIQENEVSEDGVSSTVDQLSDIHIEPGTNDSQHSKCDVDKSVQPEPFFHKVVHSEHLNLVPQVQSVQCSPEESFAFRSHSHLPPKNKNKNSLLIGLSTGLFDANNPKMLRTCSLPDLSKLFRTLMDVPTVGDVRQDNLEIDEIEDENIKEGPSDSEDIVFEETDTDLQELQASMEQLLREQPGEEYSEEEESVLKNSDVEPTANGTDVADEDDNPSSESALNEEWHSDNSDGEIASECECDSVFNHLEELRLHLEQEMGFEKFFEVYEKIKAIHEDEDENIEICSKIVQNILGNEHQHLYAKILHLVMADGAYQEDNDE
# [13] = target: T5, Serine/threonine-protein kinase Nek1 (Homo sapiens); conditions: at 1 µM
# [14] = target: T6, Serine/threonine-protein kinase Nek2 (Homo sapiens) (UniProt P51955); conditions: at 0.1 µM
# T6 sequence (whole entry): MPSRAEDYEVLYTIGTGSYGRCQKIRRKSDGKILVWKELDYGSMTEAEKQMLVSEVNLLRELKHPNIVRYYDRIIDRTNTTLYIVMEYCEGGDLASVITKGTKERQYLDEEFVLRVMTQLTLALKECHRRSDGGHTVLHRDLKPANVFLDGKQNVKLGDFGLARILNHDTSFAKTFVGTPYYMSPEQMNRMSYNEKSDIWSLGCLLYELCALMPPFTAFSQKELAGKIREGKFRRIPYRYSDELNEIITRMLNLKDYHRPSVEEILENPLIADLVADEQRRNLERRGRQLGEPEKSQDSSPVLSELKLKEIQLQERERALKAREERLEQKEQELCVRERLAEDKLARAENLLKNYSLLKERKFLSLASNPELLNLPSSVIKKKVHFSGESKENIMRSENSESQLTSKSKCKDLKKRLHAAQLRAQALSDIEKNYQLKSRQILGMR
# [15] = target: T6, Serine/threonine-protein kinase Nek2 (Homo sapiens); conditions: at 1 µM
# [16] = target: Serine/threonine-protein kinase Nek6 (Homo sapiens) (UniProt Q9HC98); conditions: at 0.1 µM
# Serine/threonine-protein kinase Nek6 (Homo sapiens), sequence (Q9HC98 whole entry): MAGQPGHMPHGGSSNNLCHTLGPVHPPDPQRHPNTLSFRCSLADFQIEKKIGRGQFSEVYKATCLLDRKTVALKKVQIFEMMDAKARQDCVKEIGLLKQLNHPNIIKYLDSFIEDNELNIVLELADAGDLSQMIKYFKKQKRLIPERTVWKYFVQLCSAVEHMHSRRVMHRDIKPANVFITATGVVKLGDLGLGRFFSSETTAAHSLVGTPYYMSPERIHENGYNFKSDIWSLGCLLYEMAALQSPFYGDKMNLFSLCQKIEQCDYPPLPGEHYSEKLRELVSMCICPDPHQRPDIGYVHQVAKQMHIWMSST
# [17] = target: Serine/threonine-protein kinase Nek6 (Homo sapiens) (UniProt Q9HC98); conditions: at 1 µM
# [18] = target: Serine/threonine-protein kinase Nek7 (Homo sapiens) (UniProt Q8TDX7); conditions: at 0.1 µM
# Serine/threonine-protein kinase Nek7 (Homo sapiens), sequence (Q8TDX7 whole entry, looked up): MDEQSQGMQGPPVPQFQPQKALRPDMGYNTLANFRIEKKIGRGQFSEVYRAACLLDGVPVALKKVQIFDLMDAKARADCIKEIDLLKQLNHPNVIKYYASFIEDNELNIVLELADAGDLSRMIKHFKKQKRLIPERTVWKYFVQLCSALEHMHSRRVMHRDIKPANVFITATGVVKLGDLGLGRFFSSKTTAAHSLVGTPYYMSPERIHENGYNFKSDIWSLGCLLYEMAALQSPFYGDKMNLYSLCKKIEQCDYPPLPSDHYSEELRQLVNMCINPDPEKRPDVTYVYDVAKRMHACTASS
# [19] = target: Serine/threonine-protein kinase Nek7 (Homo sapiens) (UniProt Q8TDX7); conditions: at 1 µM
# [20] = target: T7, Serine/threonine-protein kinase Nek9 (Homo sapiens) (UniProt Q8TD19); conditions: at 0.1 µM;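 further: reported value is the mean percent inhibition of NEK9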
# T7 sequence (whole entry): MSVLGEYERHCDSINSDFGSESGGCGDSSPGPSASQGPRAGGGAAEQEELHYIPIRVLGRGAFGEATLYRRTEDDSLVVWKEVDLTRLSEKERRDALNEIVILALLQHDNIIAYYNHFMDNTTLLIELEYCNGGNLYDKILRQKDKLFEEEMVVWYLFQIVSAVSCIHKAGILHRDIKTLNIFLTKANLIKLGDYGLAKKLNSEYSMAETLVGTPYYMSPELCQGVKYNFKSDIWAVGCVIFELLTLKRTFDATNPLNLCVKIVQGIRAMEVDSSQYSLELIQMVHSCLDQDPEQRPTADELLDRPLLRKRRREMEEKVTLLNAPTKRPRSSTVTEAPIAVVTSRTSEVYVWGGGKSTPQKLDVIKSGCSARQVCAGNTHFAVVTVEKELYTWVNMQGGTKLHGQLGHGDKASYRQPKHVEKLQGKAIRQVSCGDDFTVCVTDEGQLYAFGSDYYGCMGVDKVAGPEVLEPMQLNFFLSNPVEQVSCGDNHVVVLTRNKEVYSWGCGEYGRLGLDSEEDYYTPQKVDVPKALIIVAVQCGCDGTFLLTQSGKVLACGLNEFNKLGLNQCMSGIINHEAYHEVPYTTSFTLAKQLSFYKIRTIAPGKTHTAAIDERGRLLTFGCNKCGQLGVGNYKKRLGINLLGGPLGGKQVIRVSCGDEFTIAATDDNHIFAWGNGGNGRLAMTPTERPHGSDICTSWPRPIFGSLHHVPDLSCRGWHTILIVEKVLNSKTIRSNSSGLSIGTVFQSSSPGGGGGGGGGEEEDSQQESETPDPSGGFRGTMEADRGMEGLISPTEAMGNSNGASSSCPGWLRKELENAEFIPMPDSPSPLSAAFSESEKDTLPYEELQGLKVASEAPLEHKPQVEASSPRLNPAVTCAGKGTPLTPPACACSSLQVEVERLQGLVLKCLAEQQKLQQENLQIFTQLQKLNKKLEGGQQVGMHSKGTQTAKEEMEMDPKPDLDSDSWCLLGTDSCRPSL
# Sphingosine kinase 1 (Homo sapiens), sequence (Q9NYA1 whole entry): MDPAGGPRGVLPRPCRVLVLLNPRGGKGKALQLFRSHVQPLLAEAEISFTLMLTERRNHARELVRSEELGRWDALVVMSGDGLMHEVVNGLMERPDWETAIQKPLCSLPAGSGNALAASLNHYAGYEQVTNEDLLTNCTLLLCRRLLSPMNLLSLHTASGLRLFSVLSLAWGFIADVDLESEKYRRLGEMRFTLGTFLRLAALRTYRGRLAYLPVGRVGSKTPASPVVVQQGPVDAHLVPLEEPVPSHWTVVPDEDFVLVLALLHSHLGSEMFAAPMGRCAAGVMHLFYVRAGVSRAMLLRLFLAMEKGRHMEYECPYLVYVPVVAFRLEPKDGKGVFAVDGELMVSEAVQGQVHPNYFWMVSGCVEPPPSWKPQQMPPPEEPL
smiles,measurement,setting,value
CN(C)c1cc2c(Nc3ccc4nc(Cc5ccccc5)[nH]c4c3)ncnc2cn1,inhibition,[1],-4.39%
same,inhibition,[2],-0.89%
same,inhibition,[3],-0.82%
same,inhibition,[4],3.31%
same,inhibition,[5],1.45%
same,inhibition,[6],9.26%
same,inhibition,[7],9.4%
same,inhibition,[8],7.48%
same,inhibition,[9],6.68%
same,inhibition,[10],17.5%
same,inhibition,[11],16.6%
same,inhibition,[12],2.45%
same,inhibition,[13],3.05%
same,inhibition,[14],6.53%
same,inhibition,[15],8.34%
same,inhibition,[16],3.19%
same,inhibition,[17],-0.04%
same,inhibition,[18],6.44%
same,inhibition,[19],4.66%
same,inhibition,[20],14.3%
